40 compounds from PubChem BioAssay (NCI) can be followed below.

This is part of a sample that, as a whole, favours compounds with a hit. Of some 83,000 tested, about 20% had one in any assay.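 Plates (96-well) were seeded with cells, treated with compound at one concentration, and incubated for 48 hours before percent growth was determined.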 Active and inactive are the calls of the source.

In the experiment the test system is U251 CNS. The experiment in a line: NCI-60 one-dose screen, 48 h (100 = growth as untreated, 0 = no growth, -100 = all killed). The settings on record: 10 µM unless noted. The protocol: Growth inhibition of the U251 human tumor cell line is measured as a screen for anti-cancer activity. Cells are grown in 96 well plates and exposed to the test compound for 48 hours. Compounds are tested at a single concentration, which is 10^-5 M for most compounds. The reported endpoint is percent growth (GI% or GIPRCNT), where numbers from 0 - 100% represent growth inhibition, and numbers from -100% - 0 represent cell death. For example, a value of 40 represents 60% growth inhibition. A value of 0 means no net growth occurred over the course of the experiment. A value of -40 indicates 40% of cells at the beginning of the experiment died by the end of the experiment. A value of -100 means all cells are dead at the end of the experiment.
NCI-60 Human Tumor Cell Lines Screen was performed using the standard one-dose NCI protocol, which is described in more detail at https://dtp.cancer.gov/discovery_development/nci-60/default.htm.
Compounds with GIPRCNT values below 10 were considered active. Activity score was based on GIPRCNT using the following formula: […]
Score is 0 for GIPRCNT values of 100 or above, 50 for GIPRCNT values of 0, and 100 for GIPRCNT values of -100.
For the compound `COc1cc(NCCN(CC(C)C)C2CCCC2)c2ncccc2c1`, the growth is 94.1% (inactive).
As for `COc1ccc(-c2nc3sccn3c2/C=C/C(=O)c2cc(OC)c(OC)c(OC)c2)cc1`, the growth was 43.1% (inactive).
As for `COc1ccc(CC(C)=C(c2ccc(OCCN(C)C)cc2)c2ccc(OCCN(C)C)cc2)cc1`, the figure is 55.3% (inactive); as for `C=C(C)[C@@H]1CC[C@]2(C(=O)O)CC[C@]3(C)[C@H](CC[C@@H]4[C@@]5(C)C[C@@H](CC#Cc6ccc(Br)cc6)C(=O)C(C)(C)[C@@H]5CC[C@]43C)[C@@H]12`, 3.58% (active).
Next, `COc1ccc(C2CC(c3cccc(Nc4ccncc4)c3)=NN2c2ccccc2)cc1` (stereo not given): 8.79% (active); `CCCCOc1ccc(/C=N/Nc2cc(C)nc3ccc(Cl)cc23)cc1`: -82.1% (active); `COc1ccc(-c2nc(N/N=C/c3ccco3)nc(N3CCOCC3)c2C#N)cc1`: 91.8% (inactive).
Turning to `COc1ccc(/C=C/C(=O)c2ccc(OC)c(OC)c2)cc1O`, the growth is 25.4% (inactive).
Next, `N#C/C(=C\c1ccc(Br)cc1)n1nnc2cccc(F)c21`: 15.6% (inactive); `CCn1ccnc1C(=O)/C=C/c1ccc(CC(=O)Nc2ccc(F)cc2)cc1`: 10.5% (inactive); `Cc1[nH]n(-c2cccc(Cl)c2)c(=O)c1/C=C1\C=Nc2ccc(Br)cc21`: 7.54% (active).
As for `Cc1c([N+](=O)[O-])cc(C(C)(C)C)cc1[N+](=O)[O-]`, the figure is 95.4% (inactive).
As to `COc1cccc2c1C(=O)c1c(O)c3c(c(O)c1C2=O)C[C@@](O)(C(=O)CO)C[C@@H]3O[C@H]1C[C@H](N)[C@@H](O)[C@H](C)O1`, the growth is 3.07% (active).
Next, `CCNC(=O)c1[nH]cc(-c2ccc(OC)cc2)c1-c1cc(OC)cc(OC)c1`: 98% (inactive); `CCc1c(Nc2ccc(C)cc2)[nH]c(N)nc1=S`: 97% (inactive).
Next, `COc1cc(COC(=O)CCCCC[P+](c2ccccc2)(c2ccccc2)c2ccccc2)c(OC)c2c1OCO2`: 56.8% (inactive).
As to `O=C1Nc2c(ccc(Cl)c2Cl)/C1=C/c1ccc(F)cc1`, the growth is 92.8% (inactive).
As for `COc1ccc2c(c1)OC1=C(C(=O)OC1)C2c1cc(OC)c(OC)c(OC)c1` (stereo not given), the figure is 21.6% (inactive); as for `Clc1ccc(C2CC(c3cccc(Nc4ccncc4)c3)=NN2c2ccc(Cl)cc2)cc1` (stereo not given), -49.7% (active); as for `COc1ccc(NS(=O)(=O)c2ccc(C)cc2)c([N+](=O)[O-])c1`, 93.3% (inactive).
Next, `C[C@]12C[C@H]1CC[C@]1(C)[C@@H]2CC[C@@]23C[C@H](CC[C@H]21)[C@@](O)(CO)C3`: 103% (inactive); `CCCN=C(N)c1ccc(NC(=O)c2ccc(C(=O)Nc3ccc(C(N)=NCCC)cc3)cc2)cc1`: 107% (inactive).
As for `NC(=O)c1cccc(-c2cc(C(N)=O)ccc2Cl)c1`, the figure is 19.1% (inactive); as for `CC(C)Cc1ccc(C(C)C(=O)NCc2ccc(Cn3c(=O)sn(-c4ccc(Cl)cc4)c3=O)cc2)cc1` (stereo not given), 65.5% (inactive); as for `CCCCc1ccc(Nc2nnc(SCC(=O)NC(=O)NCC)s2)cc1`, 96% (inactive).
As for `NC(=O)C1(N2CCCCC2)CCN(CCCC(=O)c2ccc(F)cc2)CC1`, the growth is 23.2% (inactive).
Next, `COc1ccc(/C=C/c2n[nH]c3ccc(N4CCOC4=O)cc23)cc1`: 15.9% (inactive); `CC(=O)OC1CCC2(C)C(CCC3C4CC=C(C(C)=O)C4(C)OC(=O)CC32)C1` (stereo not given): 54.8% (inactive).
Next, `O=S(=O)(NCCCNc1nccc(-c2c(-c3cccc(O)c3)nc3occn23)n1)c1ccc(Br)cc1`: 104% (inactive).
As for `O=C(NNc1nc(Cl)nc(N2CCN(C(c3ccccc3)c3ccccc3)CC2)n1)c1ccccc1`, the figure is 27.3% (inactive); as for `CO[C@@H]1[C@H](N(C)C(=O)c2ccccc2)C[C@@H]2O[C@]1(C)n1c3ccccc3c3c4c(c5c6ccccc6n2c5c31)C(=O)NC4=O`, 44.3% (inactive).
Consider `CCCCCCCCCCCC(=O)C(CCCCCCCCCC)C(=O)Nc1ccccc1` (stereo not given), for which the growth is 99.4% (inactive).
Next, `COC(=O)C1=C(C(=O)ONCCN(C)C)C2C=CC1(C(Cc1ccccc1)Nc1ccc(F)cc1)O2` (stereo not given): 100% (inactive); `Cc1ccc(-c2c(Br)c(OC(=O)CO[C@@H]3C[C@H](C)CC[C@H]3C(C)C)c(-c3ccc(C)cc3C)c(Br)c2OC(=O)CO[C@H]2C[C@@H](C)CC[C@@H]2C(C)C)c(C)c1`: 99.1% (inactive).
As for `Fc1ccccc1CSc1ncnc2nc[nH]c12`, the growth is 106% (inactive).
Next, `Clc1ccc(C2CC(c3cccc(Nc4ccncc4)c3)=NN2c2cc(Cl)cc(Cl)c2)cc1` (stereo not given): 0.417% (active); `CCc1c(Nc2ccc(C)cc2)nc(N)[nH]c1=O`: 101% (inactive); `Cc1cc(C(=O)Nc2ncnc3nc[nH]c23)no1`: 105% (inactive).
Turning to `O=C(NCCN1CCOCC1)OCc1nc2nc(Cl)nc(N3CCOCC3)c2[nH]1`, the growth was 19.7% (inactive).
As for `COc1ccc(/C=C/C(=O)c2ccc(Nc3ncnc4ccccc34)cc2)cc1OC`, the figure is 54.1% (inactive).
